In PubChem BioAssay (EPA / NIEHS):
Values joined by “and” are separate entries in the source; they are usually repeats but may differ in a detail not shown here. Identical values can stand only once. Records with an inconclusive call do not appear. The source holds several records for some structures; these can differ, active in one and inactive in another. Active and inactive are the calls of the source. Rule for the calls, unless noted: active = hit-call score of the fitted dose curve at least 0.9, where 1 is the maximum; inactive = score below 0.9.

Assays:
[1] = read-out: Interleukin-8 (IL8), CXCL8 (gene 3576); experiment: BSK_3C_IL8: BioMAP Diversity Plus: 3C Assay for Interleukin-8 (IL8) Biomarker Activity (AID 2283020); conditions: primary human endothelial cells (HUVEC); actives raise or lower the signal
Method in brief: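 HUVEC, 3C stimulation; 24 h compound exposure; IL-8 read by ELISA; gain or loss of signal fitted relative to DMSO control.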

[2] = read-out: Monokine induced gamma interferon (MIG), CXCL9 (gene 4283); experiment: BSK_3C_MIG: BioMAP Diversity Plus: 3C Assay for Monokine induced gamma interferon (MIG) Biomarker Activity (AID 2283021); conditions: primary human endothelial cells (HUVEC); actives raise or lower the signal;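 for AC50: MIG protein level measured by immunoassay in the treated endothelial cultures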
Method in brief: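 HUVEC, 3C system; 24 h chemical exposure; MIG by ELISA; bidirectional fit vs DMSO baseline.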

[3] = molecular target: human Vitamin D Receptor (VDR), VDR (gene 7421) (UniProt P11473); experiment: ATG_VDR_TRANS: Attagene TRANS-FACTORIAL HepG2 Assay for human Vitamin D Receptor (VDR) (AID 2283022; active = hit-call score of the fitted dose curve at least 0.9, where 1 is the maximum)
Method in brief: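 Multiplexed TRANS reporter in HepG2; 24 h treatment; reporter mRNA by RT-PCR plus capillary electrophoresis; upregulation scored relative to DMSO.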

[4] = BSK_3C_SRB: Viability Assessment in the BioMAP Diversity Plus: 3C Assay (AID 2283023); conditions: primary human endothelial cells (HUVEC);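 note: fitted both ways against DMSO so a hit may be signal rise or drop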
Method in brief: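 Overt cytotoxicity is gauged in parallel confluent HUVEC cultures by SRB total-protein staining at the time of biomarker measurement, 24 h after dosing. Gain or loss of signal is fitted versus DMSO.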

[5] = read-out: Matrix Metallopeptidase 1 (MMP1), MMP1 (gene 4312); experiment: BSK_BE3C_MMP1: BioMAP Diversity Plus: BE3C Assay for Matrix Metallopeptidase 1 (MMP1) Biomarker Activity (AID 2283024); conditions: primary human bronchial epithelial cells; actives raise or lower the signal
Method in brief: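 ELISA read-out of MMP1 in human lung bronchial epithelial primary cultures, 24 h post-dose; bidirectional curve fit vs DMSO baseline, gain or loss of signal scored.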

[6] = BSK_3C_Vis: BioMAP Diversity Plus: 3C Assay for Morphology Visualization (AID 2283025); conditions: primary human endothelial cells (HUVEC);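 note: fitted both ways so gain or loss versus DMSO counts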;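 for AC50: light microscopy image of cell morphology used as background control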
Method in brief: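 HUVEC, 3C system; light microscopy of morphology at 24 h post-dose. Bidirectional fit vs DMSO baseline. Secondary readout, background-control function.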

[7] = read-out: Pselectin, SELP (gene 6403); experiment: BSK_4H_Pselectin: BioMAP Diversity Plus: 4H Assay for Pselectin Biomarker Activity (AID 2283026); conditions: primary human endothelial cells (HUVEC); actives raise or lower the signal
Method in brief: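 HUVEC, 24 h chemical exposure; P-selectin read by ELISA. Bidirectional curve fit vs DMSO baseline; gain or loss of signal scored.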

[8] = BSK_4H_SRB: Viability Assessment in the BioMAP Diversity Plus: 4H Assay (AID 2283027); conditions: primary human endothelial cells (HUVEC);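 note: cells exposed to compound for 24 h before staining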;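 for AC50: curves fitted both ways versus DMSO so AC50 may be loss or gain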
Method in brief: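 Cytotoxicity readout: sulforhodamine B (0.1%) staining of total protein after 10% TCA fixation, measured at 560 nm in human umbilical vein endothelium at 24 h. DMSO set the baseline; fitting was bidirectional.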

[9] = BSK_BE3C_SRB: Viability Assessment in the BioMAP Diversity Plus: BE3C Assay (AID 2283028); conditions: primary human bronchial epithelial cells;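 note: measured 24 h after chemical dosing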;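 for AC50: fitted both ways so AC50 may mark signal gain or loss versus DMSO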
Method in brief: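 SRB total-protein staining (0.1%, after TCA fixation) of chemically dosed human bronchial epithelial primary cells at 24 h; DMSO serves as the negative control for bidirectional curve fitting.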

[10] = read-out: Thrombomodulin, THBD (gene 7056); experiment: BSK_3C_Thrombomodulin: BioMAP Diversity Plus: 3C Assay for Thrombomodulin Biomarker Activity (AID 2283029); conditions: primary human endothelial cells (HUVEC); actives raise or lower the signal
Method in brief: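 HUVEC, 3C conditions; compound 24 h; thrombomodulin by ELISA; bidirectional curve fit vs DMSO baseline; parallel SRB total-protein staining for cytotoxicity.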

[11] = read-out: Urokinase-type plasminogen activator receptor (uPAR), PLAUR (gene 5329); experiment: BSK_4H_uPAR: BioMAP Diversity Plus: 4H Assay for Urokinase-type plasminogen activator receptor (uPAR) Biomarker Activity (AID 2283030); conditions: primary human endothelial cells (HUVEC); actives raise or lower the signal
Method in brief: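 Endpoint derived via bidirectional curve fitting against DMSO baseline; readout was ELISA detection of uPAR on umbilical vein endothelial cells at 24 h post-treatment, with SRB-stained parallel cultures assessing cytotoxicity.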

[12] = read-out: Vascular endothelial growth factor receptor 2 (Homo sapiens) (UniProt P35968); experiment: BSK_4H_VEGFRII: BioMAP Diversity Plus: 4H Assay for Vascular endothelial growth factor receptor 2 (VEGFR2) Biomarker Activity (AID 2283031); conditions: primary human endothelial cells (HUVEC); actives raise or lower the signal
Method in brief: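 In this multiplexed HUVEC system, biomarker ELISA was performed after 24 h chemical exposure. Parallel SRB staining (TCA fixation, 560 nm) tracked cytotoxicity; DMSO served as baseline.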

[13] = read-out: Human Leukocyte Antigen - DR isotype (HLADR), HLA-DRA (gene 3122); experiment: BSK_BE3C_HLADR: BioMAP Diversity Plus: BE3C Assay for Human Leukocyte Antigen - DR isotype (HLADR) Biomarker Activity (AID 2283032); conditions: primary human bronchial epithelial cells; actives raise or lower the signal
Method in brief: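 Primary human bronchial epithelial cells (BE3C); 24 h chemical exposure; HLA-DR by ELISA; bidirectional curve fit vs DMSO baseline.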

[14] = read-out: Vascular cell adhesion molecule 1 (VCAM1), VCAM1 (gene 7412); experiment: BSK_4H_VCAM1: BioMAP Diversity Plus: 4H Assay for Vascular cell adhesion molecule 1 (VCAM1) Biomarker Activity (AID 2283033); conditions: primary human endothelial cells (HUVEC); actives raise or lower the signal
Method in brief: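 HUVEC, 24 h post-dose; VCAM-1 by ELISA. Bidirectional curve fit vs DMSO baseline. Parallel SRB total-protein stain (0.1% SRB after 10% TCA fixation, 560 nm) for cytotoxicity.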

[15] = read-out: Interferon-gamma inducible Protein 10 (IP10), CXCL10 (gene 3627); experiment: BSK_BE3C_IP10: BioMAP Diversity Plus: BE3C Assay for Interferon-gamma inducible Protein 10 (IP10) Biomarker Activity (AID 2283034); conditions: primary human bronchial epithelial cells; actives raise or lower the signal
Method in brief: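 ELISA readout of IP-10 in BE3C system: primary human bronchial epithelial cells, 24 h post-dosing; bidirectional curve fit vs DMSO baseline.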

[16] = read-out: Monokine induced gamma interferon (MIG), CXCL9 (gene 4283); experiment: BSK_BE3C_MIG: BioMAP Diversity Plus: BE3C Assay for Monokine induced gamma interferon (MIG) Biomarker Activity (AID 2283035); conditions: primary human bronchial epithelial cells; actives raise or lower the signal;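 note: MIG protein measured by ELISA in BE3C cultures after 24 h of dosing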
Method in brief: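 hu bronchial epithelial 1° cells, 24 h cpd; MIG by ELISA; bidirectional fit, DMSO = baseline.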

[17] = read-out: Transforming growth factor beta 1 (TGFb1), TGFB1 (gene 7040); experiment: BSK_BE3C_TGFb1: BioMAP Diversity Plus: BE3C Assay for Transforming growth factor beta 1 (TGFb1) Biomarker Activity (AID 2283036); conditions: primary human bronchial epithelial cells; actives raise or lower the signal
Method in brief: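 Read-out: ELISA for TGF-b1 in primary human bronchial epithelial cultures, 24 h post-dose. Bidirectional curve fitting vs DMSO control; gain or loss of signal both scored.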

[18] = read-out: Plasminogen activator inhibitor-1 (PAI1), SERPINE1 (gene 5054); experiment: BSK_BE3C_PAI1: BioMAP Diversity Plus: BE3C Assay for Plasminogen activator inhibitor-1 (PAI1) Biomarker Activity (AID 2283037); conditions: primary human bronchial epithelial cells; actives raise or lower the signal
Method in brief: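 ELISA read-out of PAI-1 from human bronchial epithelial primary cells, 24 h post-dosing; bidirectional curve fit vs DMSO baseline, gain or loss of signal scored.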

[19] = read-out: urokinase plasminogen activator (uPA), PLAU (gene 5328); experiment: BSK_BE3C_uPA: BioMAP Diversity Plus: BE3C Assay for urokinase plasminogen activator (uPA) Biomarker Activity (AID 2283038); conditions: primary human bronchial epithelial cells; actives raise or lower the signal
Method in brief: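 Using confluent primary human lung bronchial epithelial cultures, we dosed chemicals, waited 24 h, then ran a uPA ELISA, fitting bidirectionally against DMSO.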

[20] = read-out: Urokinase-type plasminogen activator receptor (uPAR), PLAUR (gene 5329); experiment: BSK_BE3C_uPAR: BioMAP Diversity Plus: BE3C Assay for Urokinase-type plasminogen activator receptor (uPAR) Biomarker Activity (AID 2283039); conditions: primary human bronchial epithelial cells; actives raise or lower the signal
Method in brief: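 ELISA readout of uPAR on human lung primary bronchial epithelial cells, 24 h post-dosing. Bidirectional curve fit relative to DMSO vehicle baseline; gain or loss of signal both scored.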

Measured: AC50

Chain of human Vitamin D Receptor (VDR), VDR (gene 7421) (P11473 whole entry, looked up): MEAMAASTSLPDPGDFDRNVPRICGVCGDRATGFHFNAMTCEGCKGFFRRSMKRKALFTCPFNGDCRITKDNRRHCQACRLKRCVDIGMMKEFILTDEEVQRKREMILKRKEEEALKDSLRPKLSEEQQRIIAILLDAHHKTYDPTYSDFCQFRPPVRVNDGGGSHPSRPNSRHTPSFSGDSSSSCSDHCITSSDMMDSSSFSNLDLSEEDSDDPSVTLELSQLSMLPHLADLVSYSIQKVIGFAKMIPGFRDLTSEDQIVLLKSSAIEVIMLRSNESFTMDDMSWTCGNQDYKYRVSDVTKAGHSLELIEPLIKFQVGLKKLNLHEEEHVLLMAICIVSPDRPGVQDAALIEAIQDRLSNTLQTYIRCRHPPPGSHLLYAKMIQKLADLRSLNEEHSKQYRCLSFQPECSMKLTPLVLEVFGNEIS

CCN(CC)c1ccc(C=O)c(O)c1
inactive: all assays above

O=C(O)C(F)(F)C(F)(F)C(F)(F)C(F)(F)C(F)(F)C(F)(F)C(F)F
inactive: [1] | [2] | [3] | [4] | [5] | [7] | [8] | [9] | [10] | [11] | [12] | [13] | [14] | [15] | [16] | [18] | [19] | [20]
active: [1] 30 µM | [5] 12 µM

CCOC(=O)CC(=O)C(F)(F)C(F)(F)F
active: [11] 15.1 µM
inactive: [1] | [2] | [3] | [4] | [5] | [7] | [8] | [9] | [10] | [11] | [12] | [13] | [14] | [15] | [18] | [19] | [20]

C=CC(=O)OCC(F)(F)C(F)(F)C(F)(F)C(F)(F)C(F)(F)C(F)(F)C(F)(F)C(F)F
active: [10] 5.95 µM and 19.2 µM
not listed: [6] | [17]
inactive: all other assays above

Brc1nc2ccccc2s1
not listed: [7]
inactive: all other assays above

CC(C)CCCC(C)CCO (stereo not drawn)
active: [4] 33.8 µM | [6] 39.6 µM | [8] 28.8 µM | [9] 7.28 µM | [13] 29.1 µM | [15] 14.4 µM | [17] 20 µM | [19] 28.6 µM | [20] 24.9 µM
not listed: [7]
inactive: all other assays above

NS(=O)(=O)C(F)(F)C(F)(F)C(F)(F)C(F)(F)C(F)(F)C(F)(F)F
active: [4] 49.4 µM and 44.3 µM | [5] 30 µM and 33.2 µM | [8] 37.2 µM and 30 µM | [14] 30 µM | [15] 30 µM and 24.4 µM | [18] 7.32 µM | [20] 41.8 µM
inactive: [1] | [2] | [3] | [7] | [9] | [10] | [11] | [12] | [13] | [14] | [16] | [18] | [19] | [20]

C[C@]12CC[C@H]3C(=CCc4cc(O)ccc43)[C@@H]1CCC2=O
active: [15] 6.48 µM
not listed: [7]
inactive: all other assays above

O=C(Cl)C(F)(F)C(F)(F)C(F)(F)C(F)(F)C(F)(F)C(F)(F)C(F)(F)F
active: [5] 6 µM and 24 µM | [15] 19.8 µM
inactive: [1] | [2] | [3] | [4] | [5] | [7] | [8] | [9] | [10] | [11] | [12] | [13] | [14] | [15] | [18] | [19] | [20]

FC(F)(F)C(F)(F)C(F)(F)C(F)(F)C(F)(F)C(F)(F)CC[Si](Cl)(Cl)Cl
not listed: [6] | [16] | [17]
inactive: all other assays above

Cc1cc(O)c(C(C)(C)C)cc1C(C)(C)C
inactive: [3] | [12]
active: [1] 2.73 µM | [2] 11.5 µM | [4] 3.99 µM | [5] 9.45 µM | [6] 12.5 µM | [8] 4.77 µM | [9] 5.9 µM | [10] 4.96 µM | [11] 3.28 µM | [13] 5.31 µM | [14] 4.86 µM | [15] 6.09 µM | [17] 5.2 µM | [18] 5.28 µM | [19] 5.51 µM | [20] 5.33 µM
